From PubChem BioAssay AID1159580 (chemical genetic matrix, 2015)
Out of some 5,500 compounds screened, about 2,000 (36%) were called active. Not shown: some 18% with an inconclusive outcome. Cut-off read from the data, not from the text of the source: active = normalized growth mostly below about 0.91 (no sharp cut-off); inconclusive = no clear call, values can overlap the other calls; inactive = mostly above about 0.92. The list shows a part of the results.

Experiment: chemical genetic growth profiling, strain panel (AID 1159580);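 note: tested at 20 µM; growth read once vehicle control cultures reached saturation at 30 °C; 1 = growth at the plate median or of vehicle wells; lower values mean less growth of the strain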
Conditions: S. cerevisiae deletion strains, growth OD

Measured: normalized growth

Cc1cc(N)c2ccccc2[n+]1CCCCCCCCCCCCCC[n+]1c(C)cc(N)c2ccccc21
active: locus YAL013W, strain DEP1, hits give low values 0.365 | locus YAL040C, strain CLN3, hits give low values 0.0844 | locus YCL061C, strain MRC1 (second series), hits give low values 0.0514 | locus YDR150W, strain NUM1, hits give low values 0.0556 | locus YDR363W, strain ESC2, hits give low values 0.0835 | locus YER002W, strain NOP16, hits give low values 0.0687 | locus YNL175C, strain NOP13, hits give low values 0.0676 | locus YNL197C, strain WHI3, hits give low values 0.0663 | locus YNL224C, strain SQS1, hits give low values 0.068 | locus YOR083W, strain WHI5 (second series), hits give low values 0.0774
